In PubChem BioAssay (EPA / NIEHS):
The source made the active and inactive calls. The calls were made as follows: active = hit-call score of the fitted dose curve at least 0.9, where 1 is the maximum; inactive = score below 0.9.

Columns and labels:
[1] = read-out: Interferon-gamma inducible Protein 10 (IP10), CXCL10 (gene 3627); experiment: BSK_hDFCGF_IP10: BioMAP Diversity Plus: hDFCGF Assay for Interferon-gamma inducible Protein 10 (IP10) Biomarker Activity (AID 2283053); settings: primary human foreskin fibroblasts; actives raise or lower the signal
Outline: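 Primary human foreskin fibroblasts exposed to chemicals for 24 h. IP-10 measured by ELISA; changes fitted bidirectionally against DMSO baseline.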

[2] = read-out: Urokinase-type plasminogen activator receptor (uPAR), PLAUR (gene 5329); experiment: BSK_CASM3C_uPAR: BioMAP Diversity Plus: CASM3C Assay for Urokinase-type plasminogen activator receptor (uPAR) Biomarker Activity (AID 2283054); settings: primary human coronary artery smooth muscle cells; actives raise or lower the signal;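 also: cell-surface uPAR protein level quantified by ELISA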
[3] = read-out: Vascular cell adhesion molecule 1 (VCAM1), VCAM1 (gene 7412); experiment: BSK_CASM3C_VCAM1: BioMAP Diversity Plus: CASM3C Assay for Vascular cell adhesion molecule 1 (VCAM1) Biomarker Activity (AID 2283055); settings: primary human coronary artery smooth muscle cells; actives raise or lower the signal;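 also: VCAM-1 protein level quantified by ELISA on the cells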
[4] = read-out: Collagen III, COL3A1 (gene 1281); experiment: BSK_hDFCGF_CollagenIII: BioMAP Diversity Plus: hDFCGF Assay for Collagen III Biomarker Activity (AID 2283056); settings: primary human foreskin fibroblasts; actives raise or lower the signal
Outline: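 Cells: human foreskin fibroblasts, primary. Dosing followed by 24 h incubation, then ELISA for collagen III. Both increases and decreases scored relative to DMSO.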

[5] = read-out: Epidermal growth factor receptor (EGFR), EGFR (gene 1956); experiment: BSK_hDFCGF_EGFR: BioMAP Diversity Plus: hDFCGF Assay for Epidermal growth factor receptor (EGFR) Biomarker Activity (AID 2283057); settings: primary human foreskin fibroblasts; actives raise or lower the signal
Outline: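 Primary human foreskin fibroblasts (hDFCGF system), sampled 24 h after dosing; EGFR quantified by ELISA. Bidirectional fit relative to DMSO baseline; SRB total-protein staining in parallel cultures for cytotoxicity.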

[6] = read-out: Interleukin-8 (IL8), CXCL8 (gene 3576); experiment: BSK_hDFCGF_IL8: BioMAP Diversity Plus: hDFCGF Assay for Interleukin-8 (IL8) Biomarker Activity (AID 2283058); settings: primary human foreskin fibroblasts; actives raise or lower the signal
Outline: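 IL-8 levels from compound-treated primary human fibroblasts were read by ELISA at 24 h, with DMSO serving as baseline for bidirectional fitting.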

[7] = BSK_hDFCGF_Proliferation: Cell Proliferation Assessment in the BioMAP Diversity Plus: hDFCGF Assay (AID 2283059); settings: primary human foreskin fibroblasts;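 also: curves fitted for both rise and fall of signal versus DMSO baseline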
Outline: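 Total protein read at 560 nm after 0.1% SRB staining of TCA-fixed human skin fibroblasts, […]. Activity is fitted in both directions relative to DMSO as baseline.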

[8] = read-out: Macrophage colony-stimulating factor (MCSF), CSF1 (gene 1435); experiment: BSK_hDFCGF_MCSF: BioMAP Diversity Plus: hDFCGF Assay for Macrophage colony-stimulating factor (MCSF) Biomarker Activity (AID 2283060); settings: primary human foreskin fibroblasts; actives raise or lower the signal
Outline: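 M-CSF levels, determined by ELISA, are taken at 24 h after dosing human skin fibroblasts. Responses in either direction are fitted with DMSO serving as the baseline.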

[9] = BSK_hDFCGF_SRB: Viability Assessment in the BioMAP Diversity Plus: hDFCGF Assay (AID 2283061); settings: primary human foreskin fibroblasts;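 also: cells exposed to compound for 24 h before the read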
Outline: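 Cells were dosed with test chemical, cultured 24 h, fixed with 10% TCA, then stained with 0.1% SRB and read at 560 nm. The fibroblasts were human foreskin primary cells, and DMSO served as baseline.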

[10] = read-out: TIMP metallopeptidase inhibitor 1 (TIMP1), TIMP1 (gene 7076); experiment: BSK_hDFCGF_TIMP1: BioMAP Diversity Plus: hDFCGF Assay for TIMP metallopeptidase inhibitor 1 (TIMP1) Biomarker Activity (AID 2283062); settings: primary human foreskin fibroblasts; actives raise or lower the signal
Outline: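 Fibroblasts from human foreskin are treated with test chemical and harvested at 24 h. TIMP-1 is quantified by ELISA, and gain or loss of signal is scored against DMSO.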

Compound	outcome [1]	outcome [2]	outcome [3]	outcome [4]	outcome [5]	outcome [6]	outcome [7]	outcome [8]	outcome [9]	outcome [10]	AC50 [1]	AC50 [5]	AC50 [7]	AC50 [8]	AC50 [9]	AC50 [2]	AC50 [4]	AC50 [3]	AC50 [6]	AC50 [10]
Cc1cc(C)c(O)c(C)c1	inactive	inactive	inactive	inactive	inactive	inactive	inactive	inactive	inactive	inactive										
CC(C)(C)CC(C)(C)c1ccc(O)c(-n2nc3ccccc3n2)c1		inactive	inactive	inactive		inactive				inactive	14.6 µM (active)	14.2 µM (active)	6.71 µM (active)	5.47 µM (active)	9.39 µM (active)					
CC#C[C@]1(O)CC[C@H]2[C@@H]3CCC4=CC(=O)CCC4=C3[C@@H](c3ccc(N(C)C)cc3)C[C@@]21C	inactive		inactive		inactive	inactive		inactive		inactive			26.6 µM (active)		20 µM (active)	30.6 µM (active)	12.9 µM (active)			
CCCCCCCCC(=O)O	inactive	inactive	inactive	inactive	inactive	inactive	inactive	inactive	inactive	inactive										
O=C(O)Cc1cc(I)c(Oc2cc(I)c(O)c(I)c2)c(I)c1		inactive								inactive	8.02 µM (active)	7.78 µM (active)	13.4 µM (active)	14 µM (active)	12.2 µM (active)		4.05 µM (active)	13.4 µM (active)	22.2 µM (active)	
Oc1cc2ccccc2c2ccccc12					inactive						2 µM (active)		1.56 µM (active)	2.72 µM (active)	3.24 µM (active)	11.2 µM (active)	1.9 µM (active)	8.3 µM (active)	3.94 µM (active)	3.41 µM (active)
O=[N+]([O-])c1ccc(O)cc1	inactive	inactive	inactive	inactive	inactive	inactive	inactive	inactive	inactive	inactive										
CC(=O)CC(C)(C)O	inactive	inactive	inactive	inactive	inactive	inactive	inactive	inactive	inactive	inactive										
ClC1=C(Cl)C(Cl)(Cl)C(Cl)=C1Cl					inactive						9.62 µM (active)		4.2 µM (active)	9.09 µM (active)	12.8 µM (active)	6.99 µM (active)	14 µM (active)	5.1 µM (active)	17 µM (active)	12.4 µM (active)
CCCOC(=O)c1ccc(O)cc1	inactive	inactive	inactive	inactive	inactive	inactive	inactive	inactive	inactive	inactive										
CC(C)(C)c1cccc(C(C)(C)C)c1O		inactive	inactive		inactive						37.8 µM (active)		35 µM (active)	31 µM (active)	35.7 µM (active)		35.9 µM (active)		36.8 µM (active)	36.3 µM (active)
c1ccc2cc3c(ccc4ccccc43)cc2c1	inactive	inactive	inactive	inactive	inactive	inactive	inactive	inactive	inactive	inactive										
CCN(CC)CCNc1ccc(CNC=O)c2sc3ccc(OC)cc3c(=O)c12					inactive						15.5 µM (active)		6.31 µM (active)	12.9 µM (active)	14.6 µM (active)	11.1 µM (active)	16.2 µM (active)	12 µM (active)	33.7 µM (active)	13.1 µM (active)
CCCCCCCC(=O)O	inactive	inactive	inactive	inactive	inactive	inactive	inactive	inactive	inactive	inactive										
CN(C)C=O	inactive	inactive	inactive	inactive	inactive	inactive	inactive	inactive	inactive	inactive										
c1ccc2c(c1)ccc1ccccc12	inactive	inactive	inactive	inactive	inactive	inactive	inactive	inactive	inactive	inactive										
CCc1nn(C2CCCCC2)c2cc(C3(C#N)CCC(C(=O)O)CC3)ccc12 (stereo not given)						inactive					4.83 µM (active)	1.26 µM (active)	4.27 µM (active)	5.16 µM (active)	4.51 µM (active)	1.03 µM (active)	1.75 µM (active)	5.03 µM (active)		3.54 µM (active)
